Measurements published in PubChem BioAssay AID751 (NMMLSC, 2007).
Screen size: about 24,000 compounds; about 40 (0.2%) were called active.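 How the source made its calls: active means inhibition of disassembly above about 33% (limit read from the data); inconclusive means likely self-fluorescent, control bead median signal at least 40; inactive means the rest.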 The list comes from a sample in which actives are over-represented; it also holds similar structures and randomly drawn compounds.

These molecules were tested on 26S proteasome (yeast, GFP-tagged, ATP-dependent disassembly) (assay: inhibitors of ATP-driven 26S proteasome dissociation, primary screen, biochemical, bead-based flow cytometry, GFP-tagged proteasome (AID 751;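 further: plate controls were ATP control with full disassembly for no effect and ATP-gamma-S intact proteasomes for full effect; higher percent means more bead fluorescence retained so stronger block of disassembly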)). Conditions: anti-FLAG beads, hits give high values, concentration not given here.

Inhibition of disassembly, active:
COc1cccc(N2C(=O)C3CCCN3C2c2ccc(F)cc2)c1 (configuration not stated) 137%

Inhibition of disassembly, inactive:
Cc1ccccc1C(=O)NCCN=C1NS(=O)(=O)c2ccccc21 -0.63%
NS(=O)(=O)c1cc2c(cc1Cl)NC(C(Cl)Cl)NS2(=O)=O (configuration not stated) -0.98%
COc1ccc(CCNC(=O)c2cc(-c3ccc4c(c3)OCO4)on2)cc1OC -0.34%
CCCCNC(=O)c1c[nH]c2ccc(S(=O)(=O)Nc3ccc(OCC)cc3)cc2c1=O 0.53%
CCCCc1nc2c(=O)[nH]c3ccccc3c2o1 0.25%
CCOC(=O)C1C(=O)C=C(c2ccc(OC)cc2)CC1c1ccco1 (configuration not stated) -0.2%
COC(=O)c1oc2ccc(Br)cc2c1NC(C)=O 0.425%
CCOC(=O)C1CCCN(C(=O)Cn2ncc3c(=O)oc4ccc(C)cc4c32)C1 (configuration not stated) -1.55%
Cc1cccc2c1N(CC(=O)OC(C)C)C(=O)C2=O 1.8%
CC(NC(=O)CN1CCN(Cc2ccc(Cl)cc2)C1=O)c1ccc2c(c1)OCCO2 (configuration not stated) 0.26%
CCn1c(SCC(=O)Nc2nccs2)nnc1-c1ccncc1 1.46%
COCCn1c(CN(Cc2ccccc2)Cc2ccccc2)nc2c1c(=O)n(C)c(=O)n2C 0.04%
CCCCC(=O)Nc1cc(C)c2c(=O)oc3ccccc3c2n1 -3.04%
COc1ccc(N2C(=O)C3CCCN3C2c2cccc(OC)c2)cc1 (configuration not stated) 0.89%
COc1cc(C2C(C(=O)Nc3ccccc3OC)=C(C)Nc3ncnn32)ccc1O (configuration not stated) -1.23%
Cc1noc(C)c1S(=O)(=O)N(CC(=O)NCc1ccc(Cl)cc1)c1ccc2c(c1)OCO2 -0.25%
O=C(CSc1nc2[nH]ncc2c(=O)n1-c1ccccc1)N1CCCc2ccccc21 3.12%
CNC(=O)Nc1cc(C(C)(C)C)no1 -0.8%
CCOC(=O)c1ccc(NC(=O)CS(=O)(=O)c2cn(CC)c3ccccc23)cc1 -1.63%
Cc1oc(-c2ccccc2F)nc1CS(=O)(=O)CC(=O)NCCCN(C)C1CCCCC1 -0.8%
CCN(CCCNC(=O)C1CCN(S(=O)(=O)c2cnc[nH]2)CC1)c1ccccc1 0.49%
Cc1ccsc1C(C(=O)NC1CCCCC1)N(C(=O)Cc1cccs1)C1CC1 (configuration not stated) 1.54%
Nc1nonc1-c1nc2ccccc2n1CCC(=O)O 1.19%
Cc1cc(=O)n2nc(N3CCCC(C(=O)NCCC4=CCCCC4)C3)sc2n1 (configuration not stated) -1.75%
CCOC(=O)N1CCN(S(=O)(=O)c2cc(Br)cc3c2N(C(=O)C2CC2)CC3)CC1 3.18%
Cc1ccc(NC(=O)C2CC(c3ccc(F)cc3)=NO2)cc1 (configuration not stated) 0.38%
